Assay [1] is described as follows: Caspase-3/7 induction in HepG2 cells by small molecules, qHTS assay (AID 1346978). Note: nearly all actives have a fitted effect of over 15% in size. In outline: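 Wild-type HepG2 cells (2,000/well) were settled 5 h at 37 C, 5% CO2, then exposed to compounds in DMSO for 17 h. Caspase-3/7 activity was read by luminescence 30 min after adding Caspase-Glo 3/7 reagent at room temperature.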
A short description of assay [2]: Caspase-3/7 induction in CHO-K1 cells by small molecules, qHTS cell viability counter screen (AID 1346979). Note: nearly all actives have a fitted effect of over 35% in size. The essentials:
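Wild-type CHO-K1 cells were seeded at 1,500 per well, rested 5hr at 37 C, then exposed to compounds in DMSO. After 16hr, CellTiter-Fluor reagent was added and fluorescence read 1hr later as the viability measure.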
In general terms: In qHTS, concentration-response curves come from the screen itself.

Assay [3] in a line: Caspase-3/7 induction in CHO-K1 cells by small molecules, qHTS assay (AID 1346980). Note: nearly all actives have a fitted effect of over 15% in size. The essentials:
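Wild-type cells were seeded at 1,500 per well and settled 5 hr at 37 C, 5% CO2, then exposed to DMSO-dissolved compounds for 17 hr. Caspase-Glo 3/7 reagent was added, and luminescence was read after 30min at room temperature.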

Assay [4] can be described thus: Caspase-3/7 induction in HepG2 cells by small molecules, qHTS cell viability counter screen (AID 1346981). Note: series mostly up to about 92 µM; nearly all actives have a fitted effect of over 30% in size. The essentials: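 Steps: seed 2,000 HepG2 cells per well; incubate 5 hr at 37 C; pin-add compounds in DMSO; incubate 16 hr; add CellTiter-Fluor; after 1 hr at 37 C and 5% CO2, read fluorescence.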
Assay [5] concerns the target Nuclear receptor subfamily 1 group I member 2 (Homo sapiens) (UniProt O75469). The assay can be described thus: Human pregnane X receptor (PXR) small molecule agonists, qHTS assay (AID 1346982). Note: nearly all actives have a fitted effect of over 35% in size. Note: potency is the fitted concentration of half-maximal effect. In outline: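 Agonist mode qHTS: PXR-Luc HepG2 cells plated 5 hr before DMSO-dissolved compounds were pinned in, cultured 24 hr at 37 C, 5% CO2; ONE-Glo luminescence readout.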

For assay [6], the target named is Nuclear receptor subfamily 1 group I member 2 (Rattus norvegicus) (UniProt Q9R1A7). The assay can be described thus: Rat pregnane X receptor (rPXR) activation by small molecules, qHTS assay (AID 1346983). Note: nearly all actives have a fitted effect of over 20% in size. Particulars: rPXR luciferase reporter cells, One-Glo luminescence, 24 h; max activation: stronger effect = higher value. In outline:
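Cell-based rPXR luciferase reporter assay, 2,000 cells per well, rested 5hr at 37 C before compound addition in DMSO, then 24 hr at 37 C. One-Glo reagent was added and luminescence read after 30 min at room temperature.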

The target in assay [7] is Nuclear receptor subfamily 1 group I member 2 (Homo sapiens) (UniProt O75469). The assay can be described thus: CYP3A4 induction through human pregnane X receptor (PXR) by small molecules, qHTS assay (AID 1346984). Note: nearly all actives have a fitted effect of over 40% in size. The essentials: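 Steps: seed DPX-2 cells, 5 hr at 37C; pin-transfer compounds; 24 hr at 37C; add Luciferin-IPA (3uM final), 3 hr at 37C; add One-Glo, 30 min RT; read luminescence.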
Sequence of Nuclear receptor subfamily 1 group I member 2 (Homo sapiens) (O75469 whole entry, looked up): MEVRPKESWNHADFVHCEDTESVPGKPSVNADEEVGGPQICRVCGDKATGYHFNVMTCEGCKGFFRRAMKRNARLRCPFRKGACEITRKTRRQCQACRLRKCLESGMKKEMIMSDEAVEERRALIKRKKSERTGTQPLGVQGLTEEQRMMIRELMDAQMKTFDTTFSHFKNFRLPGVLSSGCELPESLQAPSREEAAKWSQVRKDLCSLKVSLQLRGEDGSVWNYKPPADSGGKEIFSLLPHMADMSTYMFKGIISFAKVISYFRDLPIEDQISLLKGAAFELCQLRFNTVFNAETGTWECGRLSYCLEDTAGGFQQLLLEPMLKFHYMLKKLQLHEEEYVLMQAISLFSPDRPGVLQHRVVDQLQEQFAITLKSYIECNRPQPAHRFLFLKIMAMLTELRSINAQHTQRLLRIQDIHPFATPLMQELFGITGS

The target is the same in assay [8]. The assay can be described thus: Human pregnane X receptor (PXR) activation by small molecules, qHTS assay (AID 1346985). Note: nearly all actives have a fitted effect of over 40% in size. In outline:
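DPX-2 cells (HepG2 co-transfected with a PXR response element and a CYP3A4-promoter luciferase construct) were seeded at 2,000 per well, rested 5 hr at 37C, then exposed to DMSO-dissolved compounds for 24 hr. Activation was read as luciferase luminescence.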

Assay [9] addresses Cytochrome P450 2D6 (Homo sapiens) (UniProt P10635). Description: Cytochrome P450 Family 2 Subfamily D Member 6 (CYP2D6) small molecule antagonists: luciferase reporter qHTS assay (AID 1671196). Note: nearly all actives have a fitted effect of over 50% in size. Note: potency is the fitted concentration of half-maximal effect. The essentials:
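P450-Glo format: CYP2D6 converts a proluciferin substrate to luciferin in an NADPH-driven reaction lasting 1 h at room temperature. Light output, proportional to CYP2D6 activity, reflects interference by test chemicals.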
For orientation: A reporter such as luciferase makes a cellular process visible.

Assay [10] concerns the target Cytochrome P450 2C19 (Homo sapiens) (UniProt P33261). Description: Cytochrome P450 Family 2 Subfamily C Member 19 (CYP2C19) small molecule antagonists: luciferase reporter qHTS assay (AID 1671197). Note: nearly all actives have a fitted effect of over 65% in size. Note: potency is the fitted concentration of half-maximal effect. In outline:
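Enzyme-substrate mix with proluciferin substrate (P450-Glo CYP2C19 system) preincubated with compounds 10 min at room temperature; NADPH regeneration solution added, 37C for 1 h; detection reagent stops reaction, luminescence read after 20 min. Ketoconazole positive control.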

The target of assay [11] is Cytochrome P450 2C9 (Homo sapiens) (UniProt P11712). Description: Cytochrome P450 Family 2 Subfamily C Member 9 (CYP2C9) small molecule antagonists: luciferase reporter qHTS assay (AID 1671198). Note: nearly all actives have a fitted effect of over 50% in size. Note: potency is the fitted concentration of half-maximal effect. In outline: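 CYP2C9 activity was measured with a P450-Glo proluciferin substrate. Enzyme–substrate mix was held with compound for 10 min at room temperature, then NADPH regeneration solution was added for 1 h at 37C. Luciferin product was read as luminescence.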
Sequence of Cytochrome P450 2C9 (Homo sapiens) (P11712 whole entry, looked up): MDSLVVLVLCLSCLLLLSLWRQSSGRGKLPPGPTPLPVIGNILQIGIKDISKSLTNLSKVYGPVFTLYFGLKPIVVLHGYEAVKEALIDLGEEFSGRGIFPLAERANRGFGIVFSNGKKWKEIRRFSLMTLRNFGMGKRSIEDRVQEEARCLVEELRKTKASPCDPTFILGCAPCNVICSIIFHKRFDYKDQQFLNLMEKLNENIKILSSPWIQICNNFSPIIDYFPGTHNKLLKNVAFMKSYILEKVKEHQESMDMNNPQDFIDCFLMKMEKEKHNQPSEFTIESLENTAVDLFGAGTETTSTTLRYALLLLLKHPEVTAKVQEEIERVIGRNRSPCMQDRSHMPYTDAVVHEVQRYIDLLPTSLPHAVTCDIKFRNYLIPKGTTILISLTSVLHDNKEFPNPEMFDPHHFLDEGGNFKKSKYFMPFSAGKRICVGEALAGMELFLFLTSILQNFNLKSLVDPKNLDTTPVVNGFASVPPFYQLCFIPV

Assay [12] has as its target Voltage-gated inwardly rectifying potassium channel KCNH2 (Homo sapiens) (UniProt Q12809). Description: Human Ether-a-go-go-Related Gene (hERG) channel small molecule antagonists: fluorescence cell-based qHTS assay (AID 1671200).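 Note: hERG-expressing U2OS cells given a thallium stimulus after FluxOR II dye loading; series mostly up to about 77 µM; nearly all actives have a fitted effect of over 50% in size.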 The essentials: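 U2OS cells expressing the channel were plated at 1000 cells/well, incubated overnight at 37 C, then loaded with FluxOR II thallium-sensitive dye for 1 h at room temperature in the dark, with a further 10 min at room temperature before stimulation.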
For orientation: Block of hERG is tested as a sign of cardiac risk.

In assay [13] the target is Cytochrome P450 3A4 (Homo sapiens) (UniProt P08684). Description: Cytochrome P450 Family 3 Subfamily A Member 4 (CYP3A4) small molecule antagonists: luciferase reporter qHTS assay (AID 1671201). Note: nearly all actives have a fitted effect of over 50% in size. Note: potency is the fitted concentration of half-maximal effect. The essentials:
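P450-Glo CYP3A4 system with proluciferin substrate; compounds preincubated 10 min RT with enzyme-substrate mix, then NADPH regeneration added for 1 h RT. Detection reagent 20 min, luminescence read as relative luminescence units.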

For assay [14], the target named is Cytochrome P450 1A2 (Homo sapiens) (UniProt P05177). Description: Cytochrome P450 Family 1 Subfamily A Member 2 (CYP1A2) small molecule antagonists: luciferase reporter qHTS assay (AID 1671199). Note: nearly all actives have a fitted effect of over 50% in size. Note: potency is the fitted concentration of half-maximal effect. In outline: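 Inhibition of CYP1A2 conversion of proluciferin to luciferin, detected by luminescence. Reaction run 1 h at room temperature with NADPH regeneration after brief compound preincubation.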
Sequence of Cytochrome P450 1A2 (Homo sapiens) (P05177 whole entry, looked up): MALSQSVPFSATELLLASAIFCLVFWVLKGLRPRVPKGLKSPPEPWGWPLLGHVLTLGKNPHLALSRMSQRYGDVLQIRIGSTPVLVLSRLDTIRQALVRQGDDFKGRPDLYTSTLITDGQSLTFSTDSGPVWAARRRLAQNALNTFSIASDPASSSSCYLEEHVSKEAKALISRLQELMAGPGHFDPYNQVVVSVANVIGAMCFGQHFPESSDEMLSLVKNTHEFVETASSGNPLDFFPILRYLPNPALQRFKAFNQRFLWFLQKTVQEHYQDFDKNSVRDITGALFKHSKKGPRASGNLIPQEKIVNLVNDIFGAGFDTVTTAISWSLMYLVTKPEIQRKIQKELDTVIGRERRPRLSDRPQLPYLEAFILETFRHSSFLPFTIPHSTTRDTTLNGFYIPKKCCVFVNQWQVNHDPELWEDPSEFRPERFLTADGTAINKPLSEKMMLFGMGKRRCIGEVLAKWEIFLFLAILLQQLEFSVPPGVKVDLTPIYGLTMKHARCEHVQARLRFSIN

Unmarked numbers belong to inactive results. Records with an inconclusive call do not appear. Active and inactive are the calls of the source. Calls come from the whole dose curve; as a rule, active = well fitted curve in the direction sought with a large enough effect in the repeat runs; inconclusive = weak or mixed curves; inactive = no such curve, though single readings can be large; an effect the other way counts as inactive or inconclusive.
% is set by controls: 0 for no effect and ±100 for the full control effect.

Sequence of Cytochrome P450 2D6 (Homo sapiens) (P10635 whole entry, looked up): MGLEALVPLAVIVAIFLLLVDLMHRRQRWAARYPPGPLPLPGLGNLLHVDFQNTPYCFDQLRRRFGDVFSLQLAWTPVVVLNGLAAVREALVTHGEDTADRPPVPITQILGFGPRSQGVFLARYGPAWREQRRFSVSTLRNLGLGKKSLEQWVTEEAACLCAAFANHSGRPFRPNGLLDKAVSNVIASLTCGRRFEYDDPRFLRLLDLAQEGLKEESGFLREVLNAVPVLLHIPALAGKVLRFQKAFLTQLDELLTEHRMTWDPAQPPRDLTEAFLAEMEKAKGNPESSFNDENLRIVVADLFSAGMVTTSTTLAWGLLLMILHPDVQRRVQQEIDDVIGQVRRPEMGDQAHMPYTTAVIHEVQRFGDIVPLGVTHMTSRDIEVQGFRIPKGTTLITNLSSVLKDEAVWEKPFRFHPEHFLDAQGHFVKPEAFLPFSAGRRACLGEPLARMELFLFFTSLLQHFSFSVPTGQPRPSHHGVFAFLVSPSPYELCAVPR
Sequence of Cytochrome P450 3A4 (Homo sapiens) (P08684 whole entry, looked up): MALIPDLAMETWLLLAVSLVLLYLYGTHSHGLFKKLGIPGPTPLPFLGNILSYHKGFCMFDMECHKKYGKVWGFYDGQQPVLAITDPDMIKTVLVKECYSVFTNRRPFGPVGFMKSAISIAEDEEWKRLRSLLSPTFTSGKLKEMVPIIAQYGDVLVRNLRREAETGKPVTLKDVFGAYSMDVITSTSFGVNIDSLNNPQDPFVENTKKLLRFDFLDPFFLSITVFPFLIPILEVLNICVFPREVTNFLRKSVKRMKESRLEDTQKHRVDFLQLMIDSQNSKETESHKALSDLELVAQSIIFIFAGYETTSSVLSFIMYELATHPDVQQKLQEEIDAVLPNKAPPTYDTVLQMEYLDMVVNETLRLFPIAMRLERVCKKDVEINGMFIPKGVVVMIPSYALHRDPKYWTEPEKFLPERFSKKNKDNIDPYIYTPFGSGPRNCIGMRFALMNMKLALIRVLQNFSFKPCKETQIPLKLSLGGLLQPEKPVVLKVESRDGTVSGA
Sequence of Voltage-gated inwardly rectifying potassium channel KCNH2 (Homo sapiens) (Q12809 whole entry, looked up): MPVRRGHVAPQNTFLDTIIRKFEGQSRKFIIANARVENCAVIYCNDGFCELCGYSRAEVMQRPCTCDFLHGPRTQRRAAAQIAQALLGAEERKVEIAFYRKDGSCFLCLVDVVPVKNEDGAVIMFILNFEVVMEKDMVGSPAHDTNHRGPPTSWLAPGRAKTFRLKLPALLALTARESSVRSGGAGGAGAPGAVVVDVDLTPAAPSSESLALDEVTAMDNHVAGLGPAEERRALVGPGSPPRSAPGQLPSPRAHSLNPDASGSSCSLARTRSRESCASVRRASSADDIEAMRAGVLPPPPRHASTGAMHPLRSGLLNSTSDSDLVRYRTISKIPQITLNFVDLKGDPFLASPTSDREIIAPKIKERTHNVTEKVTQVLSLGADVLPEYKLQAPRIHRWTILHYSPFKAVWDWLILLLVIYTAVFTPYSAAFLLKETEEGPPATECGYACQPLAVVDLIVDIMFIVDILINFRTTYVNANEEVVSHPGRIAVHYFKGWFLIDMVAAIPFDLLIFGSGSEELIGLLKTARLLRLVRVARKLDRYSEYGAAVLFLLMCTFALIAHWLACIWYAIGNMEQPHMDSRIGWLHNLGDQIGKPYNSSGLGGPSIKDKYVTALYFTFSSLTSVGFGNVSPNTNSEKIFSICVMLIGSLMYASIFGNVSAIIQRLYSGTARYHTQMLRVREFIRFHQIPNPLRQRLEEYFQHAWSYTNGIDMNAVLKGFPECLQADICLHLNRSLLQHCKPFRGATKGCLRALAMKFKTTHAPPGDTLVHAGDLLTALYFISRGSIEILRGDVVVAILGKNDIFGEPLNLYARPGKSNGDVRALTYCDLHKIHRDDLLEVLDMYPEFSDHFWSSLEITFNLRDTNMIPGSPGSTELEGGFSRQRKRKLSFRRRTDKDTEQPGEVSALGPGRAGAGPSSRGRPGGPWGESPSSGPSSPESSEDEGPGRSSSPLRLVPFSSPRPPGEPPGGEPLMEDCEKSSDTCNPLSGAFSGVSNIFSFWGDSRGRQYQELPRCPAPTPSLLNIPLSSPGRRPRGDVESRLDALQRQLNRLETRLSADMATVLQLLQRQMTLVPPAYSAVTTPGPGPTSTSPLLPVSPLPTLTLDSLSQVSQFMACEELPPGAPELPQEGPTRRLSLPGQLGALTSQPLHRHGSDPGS
Sequence of Cytochrome P450 2C19 (Homo sapiens) (P33261 whole entry, looked up): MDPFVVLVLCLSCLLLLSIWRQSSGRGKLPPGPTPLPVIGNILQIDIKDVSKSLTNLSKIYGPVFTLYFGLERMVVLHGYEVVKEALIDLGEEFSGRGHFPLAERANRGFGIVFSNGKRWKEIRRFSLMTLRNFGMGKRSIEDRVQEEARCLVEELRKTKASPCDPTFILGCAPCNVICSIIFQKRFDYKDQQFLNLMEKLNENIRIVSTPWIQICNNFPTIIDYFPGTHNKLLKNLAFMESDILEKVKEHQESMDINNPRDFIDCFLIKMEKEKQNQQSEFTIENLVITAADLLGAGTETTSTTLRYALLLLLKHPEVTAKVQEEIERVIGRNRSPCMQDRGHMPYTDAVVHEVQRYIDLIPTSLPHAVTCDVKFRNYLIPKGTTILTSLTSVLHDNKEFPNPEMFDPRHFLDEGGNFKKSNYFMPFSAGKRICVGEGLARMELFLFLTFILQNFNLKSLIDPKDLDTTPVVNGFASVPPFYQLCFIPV
Sequence of Nuclear receptor subfamily 1 group I member 2 (Rattus norvegicus) (Q9R1A7 whole entry, looked up): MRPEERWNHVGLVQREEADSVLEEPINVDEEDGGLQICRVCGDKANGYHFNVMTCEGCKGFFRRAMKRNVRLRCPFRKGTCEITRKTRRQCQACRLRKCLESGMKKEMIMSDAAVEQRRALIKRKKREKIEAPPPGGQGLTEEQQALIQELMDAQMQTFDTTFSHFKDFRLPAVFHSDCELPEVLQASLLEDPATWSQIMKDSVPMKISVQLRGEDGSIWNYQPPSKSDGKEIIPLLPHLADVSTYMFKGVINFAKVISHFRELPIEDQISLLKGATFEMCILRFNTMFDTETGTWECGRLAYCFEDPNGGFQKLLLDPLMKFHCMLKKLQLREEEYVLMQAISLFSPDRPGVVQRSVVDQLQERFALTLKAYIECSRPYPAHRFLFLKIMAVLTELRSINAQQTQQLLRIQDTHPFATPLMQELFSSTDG

Turning to `Cc1nc2ccc(CN(C)c3ccc(C(=O)N[C@@H](CCC(=O)O)C(=O)O)s3)cc2c(=O)[nH]1`, the compound was classed as inactive in assay [1] and in assay [3]. Moreover, the Potency result in [2], in assay [4], in assay [5], in [7], in [8] and in [9] was “inactive” in each case. In addition, the Potency entry in [10], in [11], in [12] and in assay [13] was “inactive” in each case. Further, the max activation in [6] was -1.92%.
Turning to `CC[N+](CC)(CC)CCOc1cccc(OCC[N+](CC)(CC)CC)c1OCC[N+](CC)(CC)CC`, the compound was classed as inactive in assay [1] and in assay [3]. For the same compound, the Potency entry in assay [2], in assay [4], in assay [5], in assay [7], in assay [8] and in [9] was “inactive” each time. Moreover, the Potency entry in assay [10], in assay [11], in [12] and in assay [13] was “inactive” in each case. For the same compound, the max activation in assay [6] is -1.52%.
As to `CC(=O)N1C[C@H](O)C[C@H]1C(=O)O`, the outcome in assay [1] and in [3] was inactive. Also, the Potency result in [2], in assay [4], in assay [5], in assay [7], in assay [8] and in assay [9] was “inactive” each time. Moreover, the Potency entry in assay [10], in assay [11], in assay [12] and in assay [13] was “inactive” each time. In addition, the max activation in [6] was -1.61%.
`COc1ccc2cc1Oc1cc3c(cc1OC)CC[N+](C)(C)[C@H]3Cc1ccc(cc1)Oc1c(OC)c(OC)cc3c1[C@@H](C2)[N+](C)(C)CC3`: the compound was called inactive in [1] and in [3]. Also, the Potency result in assay [2], in assay [4], in [5], in [7], in assay [8] and in [9] was “inactive” in each case. In addition, the Potency result in [10], in assay [11], in assay [14], in assay [12] and in [13] was “inactive” each time. Also, the max activation in assay [6] is 0.186%.
Turning to `CCCCCCC#CC(=O)OC`, the result in assay [1] and in assay [3] was inactive. Besides, the Potency entry in assay [2], in [4], in assay [5], in [9], in assay [10] and in assay [11] was “inactive” throughout. Besides, in [12], the Potency result was “inactive”.
As for `c1ccc(CCc2ccccc2)cc1`, the compound was classed as inactive in assay [1] and in [3]. Moreover, the Potency entry in assay [2], in assay [4], in assay [5], in assay [9], in assay [10] and in assay [11] was “inactive” in each case. Moreover, the Potency result in [14], in assay [12] and in [13] was “inactive” each time.
For the compound `CC(C)(C)C(=O)c1ccccc1`, the compound was classed as inactive in assay [1] and in [3]. The Potency entry in assay [2], in assay [4], in assay [5], in [9], in [10] and in assay [11] was “inactive” in each case. Besides, the Potency entry in assay [12] and in assay [13] was “inactive” throughout.
Turning to `CCOc1c(N2CCOCC2)cnn(C)c1=O`, the call in assay [1] and in assay [3] was inactive. Moreover, the Potency entry in assay [2], in assay [4], in assay [5], in assay [9], in assay [10] and in [11] was “inactive” throughout. In assay [12], the Potency result was “inactive”.
With `CCCO[Si](OCCC)(OCCC)OCCC`, the call in [1] and in assay [3] was inactive. Also, the Potency result in [2], in assay [4], in assay [5], in assay [9], in assay [10] and in [11] was “inactive” throughout. The Potency result in [12] and in assay [13] was “inactive” throughout.
In the case of `O=C(O)CCSCCC(=O)O`, the outcome in [1] and in [3] was inactive. Also, the Potency result in assay [2], in assay [4], in [5], in assay [9], in assay [10] and in assay [11] was “inactive” throughout. Further, the Potency entry in assay [14] and in assay [13] was “inactive” in each case.
For `CC(=O)C1CCCCC1=O` (centres undefined), the result in assay [1] and in assay [3] was inactive. Further, the Potency result in [2], in assay [4], in [5], in assay [9], in assay [14] and in assay [12] was “inactive” each time.
Turning to `OCCc1ccccn1`, the compound was classed as inactive in assay [1] and in [3]. The Potency result in assay [2], in assay [4], in assay [5], in [9], in [10] and in [11] was “inactive” each time. The Potency entry in assay [14], in [12] and in assay [13] was “inactive” in each case.
Consider `COc1ccnc(CS(=O)c2nc3cc(OC(F)F)ccc3[nH]2)c1OC` (centres undefined), for which the compound was classed as inactive in assay [1] and in assay [3]. Further, the Potency result in assay [2] and in assay [4] was “inactive” throughout. In addition, the Potency was 24.5 µM (active) in assay [5], 12.7 µM (active) in [9], 8.99 µM (active) in assay [10] and 35.8 µM (active) in assay [14].
On to `CN(C)CCN(C)CCN(C)C`, for which the result in [1] and in [3] was inactive. In addition, the Potency result in [2], in [4], in [9], in assay [10], in [11] and in assay [14] was “inactive” each time. Further, the Potency entry in assay [12] and in assay [13] was “inactive” throughout. Also, the Potency in assay [5] was 29.6 µM (active).
For `CCOC(=O)C(=O)CCCCCCl`, the call in [1] and in [3] was inactive. Moreover, the Potency entry in assay [2], in [4], in [5], in assay [12] and in assay [13] was “inactive” throughout. Also, the Potency in assay [9] is 38.9 µM (active); in [10], 17.4 µM (active).
Turning to `CO[Si](C)(OC)c1ccccc1`, the outcome in assay [1] and in assay [3] was inactive. Also, the Potency entry in assay [2], in assay [4], in assay [9] and in assay [12] was “inactive” each time. Moreover, the Potency in assay [5] was 30.6 µM (active); in assay [10], 7.1 µM (active); in [11] it was 35.6 µM (active); in [13] it was 25.2 µM (active).
Take `O=C(CO)[C@@H](O)[C@H](O)[C@@H](O)CO`: the call in assay [1] and in assay [3] was inactive. Further, the Potency entry in assay [2], in assay [4], in [5], in assay [9], in [10] and in assay [11] was “inactive” in each case. Also, the Potency result in assay [12] and in [13] was “inactive” in each case.
As for `NC(CCC(=O)O)C(=O)O` (centres undefined), the call in [1] and in assay [3] was inactive. The Potency entry in assay [2], in [4], in [5], in assay [10], in assay [11] and in assay [13] was “inactive” in each case. Moreover, the Potency in assay [9] is 31 µM (active).
Regarding `CCCCCC(=O)OCCc1ccccc1`, the compound was classed as inactive in assay [1] and in [3]. In addition, the Potency result in assay [2], in assay [4], in [5], in assay [9], in assay [12] and in assay [13] was “inactive” each time.
On to `COc1cc(-c2ccc(=O)[nH]n2)ccc1OC(F)F`, for which the compound was classed as inactive in assay [1] and in assay [3]. Further, the Potency result in [2], in [4], in assay [11] and in assay [12] was “inactive” throughout. Besides, the Potency in [5] was 4.73 µM (active); in assay [9], 4.36 µM (active).
